# Laboratory results published in PubChem BioAssay (NCI).
# Several values for one entry are separate records, joined by “and”; a condition that tells them apart may be missing. Identical values can stand only once. Compounds without any hit were thinned out: in the full panel of roughly 79,000, 15% have a hit. Some structures have more than one record in an assay (separate samples or runs), and their calls can disagree. Activity calls are given as the source filed them. Rule as the data show it: active = growth inhibition above about 70%; inactive = the rest.
# Columns and labels:
# [1] = NCI Yeast Anticancer Drug Screen. Data for the wt1 strain (AID 149);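 also: 0% = growth of vehicle-treated wt1 cultures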; conditions: S. cerevisiae wt1 strain (SPY 50644) growth inhibition, stronger effect = higher value
# In short: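 Measured: growth of wt1 yeast under compound versus vehicle treatment, reported as inhibition.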
# [2] = NCI Yeast Anticancer Drug Screen. Data for the rad50EPP+ strain (AID 151);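 also: 0% = growth of vehicle-treated control cultures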; conditions: S. cerevisiae rad50 mutant strain, stronger effect = higher value
# In short: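 Exposing the rad50EPP+ strain to each compound, growth was compared with vehicle-only cultures to give inhibition.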
# [3] = NCI Yeast Anticancer Drug Screen. Data for the mgt1 strain (AID 153); conditions: S. cerevisiae mgt1 mutant growth inhibition, stronger effect = higher value
# In short: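 Genetically defined yeast (mgt1) treated with compound; inhibition of growth expressed against vehicle-treated controls.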
# [4] = NCI Yeast Anticancer Drug Screen. Data for the rad50 strain (AID 155);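 also: 0% = growth of vehicle-only cultures of the same strain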; conditions: S. cerevisiae rad50 strain growth inhibition, stronger effect = higher value
# In short: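 Growth of the mutant yeast was measured after compound exposure and referenced to vehicle-treated cultures.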
# [5] = NCI Yeast Anticancer Drug Screen. Data for the mec2-1 strain (AID 157); conditions: S. cerevisiae mec2-1 strain, stronger effect = higher value
# In short: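 Readout is yeast growth inhibition, normalised to vehicle-treated controls, in the mec2-1 strain exposed to compound.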
# [6] = NCI Yeast Anticancer Drug Screen. Data for the rad14 strain (AID 159);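 also: 0% = growth of vehicle-treated control cultures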; conditions: S. cerevisiae rad14 strain growth inhibition, stronger effect = higher value
# In short: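 Here, inhibition of yeast growth was measured after compound exposure, using a strain with a genetic defect in DNA damage repair and vehicle-treated cultures as the reference.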
# [7] = NCI Yeast Anticancer Drug Screen. Data for the sgs1 mgt1 strain (AID 161);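 also: 0% = growth of cultures given vehicle only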; conditions: S. cerevisiae sgs1 mgt1 strain, stronger effect = higher value
# In short: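 Growth of a repair-deficient yeast mutant was monitored after compound treatment and expressed as inhibition relative to vehicle-treated cultures.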
# [8] = NCI Yeast Anticancer Drug Screen. Data for the CLN2oe strain (AID 163);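 also: 0% = growth of vehicle-only control cultures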; conditions: S. cerevisiae CLN2oe strain, stronger effect = higher value
# In short: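 Values reflect how much compound exposure reduced yeast growth, referenced to vehicle-exposed cells. Assay organism is a strain with a defined genetic change affecting cell-cycle control.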
# [9] = NCI Yeast Anticancer Drug Screen. Data for the cln2 rad14 strain (AID 165);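 also: 0% = growth equal to vehicle treated cultures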; conditions: S. cerevisiae cln2 rad14 strain, stronger effect = higher value
# In short: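 Relative to vehicle controls, growth inhibition of compound-treated cln2 rad14 yeast was recorded.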
# [10] = NCI Yeast Anticancer Drug Screen. Data for the bub3 strain (AID 167); conditions: S. cerevisiae bub3 mutant strain, stronger effect = higher value
# In short: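 Whole-cell yeast assay. The mutant strain was incubated with compounds, and growth inhibition was determined by comparison with vehicle-treated cells.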
# [11] = NCI Yeast Anticancer Drug Screen. Data for the wt2 strain (AID 169);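 also: 0% = growth of vehicle-treated yeast cultures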; conditions: S. cerevisiae wt2 strain growth inhibition, stronger effect = higher value
# In short: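 Values express reduction in yeast growth under compound treatment, referenced to vehicle-treated cells.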
# [12] = NCI Yeast Anticancer Drug Screen. Data for the mlh1 strain (AID 171);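 also: 0% = growth of vehicle-treated control cultures of the same strain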; conditions: S. cerevisiae mlh1 strain growth inhibition, stronger effect = higher value
# In short: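 Steps: expose the defined-mutant yeast strain to compound; expose a parallel culture to vehicle; measure growth; express compound effect as inhibition relative to the vehicle culture.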
# [13] = NCI Yeast Anticancer Drug Screen. Data for the sgs1 strain (AID 173);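 also: 0% = growth of vehicle-only control cultures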; conditions: S. cerevisiae sgs1 mutant, stronger effect = higher value
# In short: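 Treat defined-mutant yeast with compound; measure growth; calculate inhibition relative to vehicle-treated cells.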
# [14] = NCI Yeast Anticancer Drug Screen. Data for the mlh1 rad18 strain (AID 175); conditions: S. cerevisiae mlh1 rad18 strain growth inhibition, stronger effect = higher value
# In short: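 Test agents were incubated with a yeast strain of defined genotype (DNA damage repair defect). Inhibition of growth was derived by comparison with vehicle-exposed cultures.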
# [15] = NCI Yeast Anticancer Drug Screen. Data for the rad18 strain (AID 177); conditions: S. cerevisiae rad18 mutant growth inhibition, stronger effect = higher value
# In short: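 A genetically defined yeast mutant impaired in DNA damage repair was treated with test compounds, then its growth was measured against cultures receiving vehicle alone.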
# [16] = at 5.0 µM (retest, dose inferred, filed as 0.5)
# [17] = at 50.0 µM (retest, dose inferred, filed as 5.0)
compound,measurement,setting,value
COc1ccc(OC)c(/C=C/[N+](=O)[O-])c1,growth inhibition,[1]; at 1.2 µM,-6% (inactive)
same,growth inhibition,[1]; at 3.7 µM,-7% (inactive)
same,growth inhibition,[1]; at 11.0 µM,-9% (inactive)
same,growth inhibition,[1]; at 33.0 µM,7% (inactive)
same,growth inhibition,[1]; at 100.0 µM,71% (active)
same,growth inhibition,[2]; at 1.2 µM,29% (inactive)
same,growth inhibition,[2]; at 3.7 µM,59% (inactive)
same,growth inhibition,[2]; at 11.0 µM,74% (active)
same,growth inhibition,[2]; at 33.0 µM,86% (active)
same,growth inhibition,[2]; at 100.0 µM,99% (active)
same,growth inhibition,[3]; at 1.2 µM,0% (inactive)
same,growth inhibition,[3]; at 3.7 µM,-2% (inactive)
same,growth inhibition,[3]; at 11.0 µM,2% (inactive)
same,growth inhibition,[3]; at 33.0 µM,23% (inactive)
same,growth inhibition,[3]; at 100.0 µM,100% (active)
same,growth inhibition,[4]; at 1.2 µM,11% (inactive)
same,growth inhibition,[4]; at 3.7 µM,21% (inactive)
same,growth inhibition,[4]; [16],-83% (inactive) and 19% (inactive)
same,growth inhibition,[4]; at 11.0 µM,48% (inactive)
same,growth inhibition,[4]; at 33.0 µM,86% (active)
same,growth inhibition,[4]; [17],86% (active) and 95% (active)
same,growth inhibition,[4]; at 50.0 µM,99.4% (active)
same,growth inhibition,[4]; at 100.0 µM,99% (active)
same,growth inhibition,[5]; at 1.2 µM,1% (inactive)
same,growth inhibition,[5]; at 3.7 µM,2% (inactive)
same,growth inhibition,[5]; [16],-46% (inactive) and 9% (inactive)
same,growth inhibition,[5]; at 11.0 µM,7% (inactive)
same,growth inhibition,[5]; at 33.0 µM,30% (inactive)
same,growth inhibition,[5]; [17],-38% (inactive) and 97% (active)
same,growth inhibition,[5]; at 50.0 µM,99.7% (active) and 98.8% (active)
same,growth inhibition,[5]; at 100.0 µM,99% (active)
same,growth inhibition,[6]; at 1.2 µM,5% (inactive)
same,growth inhibition,[6]; at 3.7 µM,7% (inactive)
same,growth inhibition,[6]; at 11.0 µM,15% (inactive)
same,growth inhibition,[6]; at 33.0 µM,39% (inactive)
same,growth inhibition,[6]; at 100.0 µM,100% (active)
same,growth inhibition,[7]; [16],-53% (inactive) and 12% (inactive)
same,growth inhibition,[7]; [17],1% (inactive) and 64% (inactive)
same,growth inhibition,[7]; at 50.0 µM,91.3% (active) and 99% (active)
same,growth inhibition,[8]; at 1.2 µM,6% (inactive)
same,growth inhibition,[8]; at 3.7 µM,9% (inactive)
same,growth inhibition,[8]; at 11.0 µM,13% (inactive)
same,growth inhibition,[8]; at 33.0 µM,37% (inactive)
same,growth inhibition,[8]; at 100.0 µM,95% (active)
same,growth inhibition,[9]; [16],-60% (inactive) and 2% (inactive)
same,growth inhibition,[9]; [17],-45% (inactive) and 76% (active)
same,growth inhibition,[9]; at 50.0 µM,98.8% (active) and 98.4% (active)
same,growth inhibition,[10]; at 1.2 µM,0% (inactive)
same,growth inhibition,[10]; at 3.7 µM,6% (inactive)
same,growth inhibition,[10]; [16],-57% (inactive) and 35% (inactive)
same,growth inhibition,[10]; at 11.0 µM,13% (inactive)
same,growth inhibition,[10]; at 33.0 µM,25% (inactive)
same,growth inhibition,[10]; [17],-33% (inactive) and 79% (active)
same,growth inhibition,[10]; at 50.0 µM,99% (active)
same,growth inhibition,[10]; at 100.0 µM,99% (active)
same,growth inhibition,[11]; at 1.2 µM,0% (inactive)
same,growth inhibition,[11]; at 3.7 µM,-1% (inactive)
same,growth inhibition,[11]; at 11.0 µM,-2% (inactive)
same,growth inhibition,[11]; at 33.0 µM,15% (inactive)
same,growth inhibition,[11]; at 100.0 µM,85% (active)
same,growth inhibition,[12]; at 1.2 µM,10% (inactive)
same,growth inhibition,[12]; at 3.7 µM,-2% (inactive)
same,growth inhibition,[12]; at 11.0 µM,8% (inactive)
same,growth inhibition,[12]; at 33.0 µM,28% (inactive)
same,growth inhibition,[12]; at 100.0 µM,98% (active)
same,growth inhibition,[13]; at 1.2 µM,-1% (inactive)
same,growth inhibition,[13]; at 3.7 µM,18% (inactive)
same,growth inhibition,[13]; at 11.0 µM,29% (inactive)
same,growth inhibition,[13]; at 33.0 µM,54% (inactive)
same,growth inhibition,[13]; at 100.0 µM,100% (active)
same,growth inhibition,[14]; [16],-114% (inactive) and 37% (inactive)
same,growth inhibition,[14]; [17],-53% (inactive) and 95% (active)
same,growth inhibition,[14]; at 50.0 µM,97.9% (active) and 99.5% (active)
same,growth inhibition,[15]; at 1.2 µM,5% (inactive)
same,growth inhibition,[15]; at 3.7 µM,13% (inactive)
same,growth inhibition,[15]; at 11.0 µM,20% (inactive)
same,growth inhibition,[15]; at 33.0 µM,49% (inactive)
same,growth inhibition,[15]; at 100.0 µM,96% (active)
